CYP2C19 act: human CYP2C19 activators, primary screen, biochemical, luminescence. activation factor at 5 µM. 96,000 tested, under 10 active. recombinant CYP2C19, luciferin-H EGE luminescence; active compounds read high; 0 = fully inhibited enzyme, 1 = untreated enzyme. Cytochrome P450 2C19 (Homo sapiens), P33261;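 active = activation factor of at least 2 at 5 µM in the primary screen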;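 note: 0 = wells with 2.5 mM tranylcypromine and 1 = vehicle-only wells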
Target sequence (P33261 whole entry, looked up): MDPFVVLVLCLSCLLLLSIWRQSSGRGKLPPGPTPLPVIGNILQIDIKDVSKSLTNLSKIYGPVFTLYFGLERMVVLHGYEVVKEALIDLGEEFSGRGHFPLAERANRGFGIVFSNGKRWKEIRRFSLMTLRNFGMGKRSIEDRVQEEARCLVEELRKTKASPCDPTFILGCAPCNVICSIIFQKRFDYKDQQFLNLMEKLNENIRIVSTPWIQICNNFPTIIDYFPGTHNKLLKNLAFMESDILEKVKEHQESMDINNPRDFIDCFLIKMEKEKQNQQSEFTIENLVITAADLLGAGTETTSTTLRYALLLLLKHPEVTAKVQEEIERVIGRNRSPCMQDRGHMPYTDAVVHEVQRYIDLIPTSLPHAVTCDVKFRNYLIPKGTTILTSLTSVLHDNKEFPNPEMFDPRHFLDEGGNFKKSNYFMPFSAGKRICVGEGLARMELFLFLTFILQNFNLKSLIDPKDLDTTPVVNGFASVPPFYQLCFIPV
Cav32 inh: Cav3.2 calcium influx blockers – cell-based, Fluo-4 calcium fluorescence, FDSS, MLSMR library, primary screen; Voltage-dependent T-type calcium channel subunit alpha-1H (Homo sapiens), O95180; Cav3.2-expressing cells; active compounds read low; B-score at 10 µM; 100,000 compounds, 4% hits;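 active = single-dose well whose peak fluorescence ratio is a statistical outlier from its plate by either plate-standardised score or position-corrected B-score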
CYP2C19 inh: blockers of cytochrome P450 2C19 activity – biochemical, luminescence, ADME assay, primary screen; inhibition, % at 5 µM; 96,000 compounds, 21% hits; P33261; CYP2C19 Supersomes, luciferin-H EGE luminescence, 30 min;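 active = CYP2C19 inhibition above a set limit at 5 µM in the primary screen, cut at about 50% in these data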;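 note: plate controls were negative control wells for no effect and 2.5 mM tranylcypromine positive control for full effect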
CYP2C9 inh: blockers of cytochrome P450 2C9 activity – biochemical, luminescence, ADME assay, primary screen; 96,000 compounds, 20% hits; AID 777, 2007; CYP2C9 Supersomes, luciferin-H conversion; inhibition, % at 5 µM;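 active = blocking of liver enzyme CYP2C9 beyond about 50% at 5 µM, limit read from the data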
CYP2C9 act: human CYP2C9 activators, primary screen, biochemical, luminescence; 96,000 compounds, 1.4% hits; Cytochrome P450 2C9 (Homo sapiens), P11712; recombinant CYP2C9, luciferin-H conversion; active compounds read high; factor 1 = untreated enzyme, 0 = blocked; activation factor at 5 µM;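 active = activation factor of 2 or more for CYP2C9 at a 5 µM dose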;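 note: 0 = sulfaphenazole-blocked wells and 1 = vehicle-only wells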
The depositor's hits bear a star; · = not tested or not shown. Shown are actives, neighbours in structure and some others; about 27% of the full set was active somewhere.

SMILES	CYP2C19 act	Cav32 inh	CYP2C19 inh	CYP2C9 inh	CYP2C9 act
COc1ccccc1NC(=O)CNC(=O)c1ccccc1	0.3	0.32	65.7*	23.4	0.8
Cc1ccc(N(C(=O)Cn2nnc3ccccc32)C(C(=O)NC2CCCCC2)c2cn(C)nc2C)cc1 (stereo not given)	0.3	-0.0793	66.6*	11.7	0.9
Cc1cccc(NC(=O)C2CCN(S(=O)(=O)c3cccc4nsnc34)CC2)n1	0.6	0.0222	41.2	4.5	1
CC1S/C(=C(\C#N)C(=O)NCc2ccco2)N(c2ccc(F)cc2)C1=O (stereo not given)	0.9	0.85	8.8	2.4	1
O=C1CC(NCc2ccc3c(c2)OCO3)C(=O)N1CCc1ccccc1 (stereo not given)	0.3	0.0674	75.0*	47.3	0.5
Cc1cccc(-n2c(N)cc(=O)nc2SCC(=O)Nc2nnc(C)s2)c1	1.4	-0.237	-38.7	0.6	1
O=S(=O)(Nc1cc(Cl)ccc1N1CCCCC1)c1cccs1	0.2	-5.69*	81.5*	53.2*	0.5
Cc1cc(NCCO)c2cc(O)ccc2n1	1.1	0.017	-10.2	-11.4	1.1
O=C(NCc1ccc2c(c1)OCO2)C1CC(=O)N(CCc2ccccc2)C1 (stereo not given)	0.9	0.102	12.2	76.9*	0.2
C=CCN(CC(=O)Nc1c(C)cccc1CC)C(=O)SCCC	0.4	-2.55	64.6*	12.3	0.9
N#Cc1ccc(OCc2nnc(SCC(=O)N3CCCc4ccccc43)n2-c2ccccc2)cc1	0.1	-7.38*	85.2*	86.8*	0.1
COc1ccccc1Nc1nc2c(s1)CCC2	0.9	-0.108	6.3	6.6	0.9
CCN1CCN(C(c2cccs2)C(C)NS(=O)(=O)c2ccc(Br)cc2)CC1 (stereo not given)	0	·	95.4*	9.1	0.9
CCOc1ccc(-n2c(SCC(=O)Nc3ccc4c(c3)OCO4)nc3c(c2=O)SCC3)cc1	0.7	·	33.4	59.0*	0.4
Cc1cc(C)nc(NS(=O)(=O)c2ccc(Br)s2)c1	0.5	-1.1	52.0*	15.8	0.8
Cc1cc(C)c(C)c(S(=O)(=O)Nc2ccc(OCC(=O)O)cc2)c1C	1.1	0.904	-7.6	76.2*	0.2
COc1cc(/C=C2/S/C(=N/S(=O)(=O)c3ccccc3)NC2=O)c([N+](=O)[O-])cc1OC	0.9	-2.98	6.8	99.1*	0
O=C1CC(N(O)C2CC(=O)N(Cc3ccccc3)C2=O)C(=O)N1Cc1ccccc1 (stereo not given)	0.8	-4.08	17.1	11.1	0.9
CC(=NC1CCCCC1)C1=C(O)c2ccccc2C1=O	0.1	-2.36	87.1*	86.5*	0.1
O=C(COc1ccc(Cl)cc1)NCc1nnc(SCC(=O)NCCc2ccccc2)o1	1	-0.0181	0.5	45.5	0.5
Cc1ccc2ccc(C(Nc3ccccn3)c3ccccc3)c(O)c2n1 (stereo not given)	0.3	-2.55	75.0*	94.1*	0.1
Cc1onc(-c2ccccc2Cl)c1C(=O)Nc1ccc(N2CCOCC2)cc1	0.8	-0.3	19.9	0.4	1
O=C(c1nn2c(C(F)(F)F)cc(-c3ccco3)nc2c1Br)N1CCCc2ccccc21	0.2	-1.29	79.2*	75.8*	0.2
N/C(CN1CCCC1=O)=N\OC(=O)c1ccccc1Cl	1	1.97	-1.5	-5.1	1.1
CC1CCCCC1NC(=O)C1CCN(S(=O)(=O)c2cccc3nsnc23)CC1 (stereo not given)	1.3	0.515	-25.0	-76.0	1.8
SMILES	CYP2C19 act	Cav32 inh	CYP2C19 inh	CYP2C9 inh	CYP2C9 act
Cc1nc(NC(C)c2ccccc2)c2c3c(sc2n1)CCC3 (stereo not given)	0.2	-2.21	83.8*	55.9*	0.4
CCCCCOc1ccc(NC(=O)CCCC(=O)O)cc1	1.1	-0.317	-6.0	0.8	1
Cc1cc(C)c(-c2cc(NC(=O)CSc3n[nH]c(N)n3)n(-c3ccccc3)n2)cc1C	0.1	-2.27	93.9*	90.2*	0.1
COc1ccccc1N1CCN(C(=O)c2nn(-c3ccccc3OC)c(=O)c3ccccc23)CC1	0.5	·	49.3	57.8*	0.4
CN(C)CCSc1nc(N)c2c3c(sc2n1)CN(C)CC3	0.9	1.17	13.2	8.5	0.9
O=C(Nc1nc2ccccc2[nH]1)C12CC3CC(CC(C3)C1)C2	1.2	-0.359	-22.7	-17.9	1.2
COc1ccc(S(=O)(=O)N2CCN(C(=O)c3c(C)nn(-c4ccccc4)c3Cl)CC2)cc1	0.1	-0.54	88.3*	90.5*	0.1
COCCn1c(SCc2c(F)cccc2Cl)nc2c1c(=O)[nH]c(=O)n2C	0.5	0.279	45.6	22.7	0.8
Cc1ccc(Sc2ccc(N)cc2C#N)cc1	·	-2.1	·	·	·
Cc1ccc(-c2nn(C)c(=O)c3ccccc23)cc1CNC(=O)Cn1nc(-c2ccccc2)c2ccccc2c1=O	0.9	·	9.2	13.6	0.9
O=C(O)CCCc1nc(-c2ccccc2)no1	1	1.23	-3.5	-3.6	1
O=C(NCCCO)c1ccc2[nH]c3ccccc3c2c1	0.4	0.175	64.2*	31.7	0.7
COc1ccc(C(=O)Cc2cc(OC)c(OC)cc2[N+](=O)[O-])cc1	0.9	-0.447	8.2	-30.3	1.3
Cc1cccnc1NC(=O)Nc1cccs1	0.5	-0.495	50.3*	27.0	0.7
CC(C)CC(NC(=O)c1ccco1)C(=O)Nc1ccc2c(c1)OCCO2 (stereo not given)	0.8	1.5	17.9	14.0	0.9
Cc1ccc(S(=O)(=O)N(CC(=O)N2CCN(c3ccccc3F)CC2)C2CCCCC2)cc1	0.8	-4.75*	18.3	43.4	0.6
CCN(CC)CC(=O)N1c2ccccc2Sc2ccc(Cl)cc21	·	-0.38	·	·	·
O=C(O)COc1cccc2ccccc12	1	0.77	-0.8	10.7	0.9
COc1ccc(CNCC(O)(c2ccccc2)c2ccc(Cl)cc2)cc1 (stereo not given)	0.2	·	81.8*	57.6*	0.4
Cc1ccc(/C(O)=C2/C(=O)C(=O)N(Cc3cccnc3)C2c2ccccn2)cc1 (stereo not given)	0.3	-0.0627	66.0*	89.9*	0.1
CC12CCC(C(=O)Nc3ncc([N+](=O)[O-])s3)(OC1=O)C2(C)C (stereo not given)	1.2	-0.418	-19.3	-6.1	1.1
O=C(NCc1cccc(Br)c1)C1CC(c2ccccc2[N+](=O)[O-])=NO1 (stereo not given)	·	-0.0333	·	·	·
O=C(NCC(c1cccnc1)N1CCN(c2ccccc2F)CC1)c1ccccc1 (stereo not given)	0.5	-0.269	52.2*	30.6	0.7
CCOCc1nnc(NC(=O)CSc2ccccc2)s1	0.5	0.369	49.4	50.6*	0.5
O=S(=O)(c1ccccc1Cl)N1CCCC1c1nc(-c2cccc(Cl)c2)no1 (stereo not given)	0.7	-0.0899	25.9	48.2	0.5
CC(=O)c1ccc(Nc2ncnc3c2oc2ccccc23)cc1	0.9	0.0181	12.1	41.8	0.6
COc1ccc(OC)c2sc(NC(=O)C(C)C)nc12	0.5	-1.18	45.7	69.8*	0.3

Source: PubChem BioAssay (several laboratories)
